# High-throughput results deposited in PubChem by National Center for Advancing Translational Sciences (NCATS).
# Tau fluor counter: counter-screen for tau fibril formation inhibitors | tau K18 P301L Alexa594 fluorescence, heparin fibrillization | Potency, µM (series often up to 57.7 µM), for inactives: at the top dose activity change, negative = decrease | 280,000 tested, 0.93% active; active = well fitted curve in the direction sought with a large enough effect; inconclusive = small, poorly fitted or top-dose-only effect, or another doubt; inactive = no such curve, though single readings can be large; an effect the other way counts as inactive or inconclusive; note: nearly all actives have a fitted effect of over 55% in size
#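 Human K18 P301L tau (15 uM unlabeled plus 0.24 uM Alexa 594-labeled, final) in 100 mM sodium acetate pH 7 was mixed with compound and 20 uM heparin and incubated 6 hr at 37 C.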
# KDM4E inh: JMJD2E (human) inhibition | B2RXH2 | JMJD2E catalytic domain, FDH-coupled NADH fluorescence (FDH is formaldehyde dehydrogenase) | Potency, µM (series often up to 57.1 µM), inactives show top-dose activity change, negative = inhibition, usual class: inhibitors | 230,000 tested, 1.6% active | AID 2147;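 note: 0% = wells with enzyme and -100% = buffer wells without enzyme; nearly all actives have a fitted effect of over 50% in size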
# Tau fibril ThT: tau fibrillization inhibition (ThT binding); recombinant tau K18 P301L (four-repeat tau fragment), heparin-induced fibrillization, ThT fluorescence; Potency, µM (top dose mostly 57.4 µM), without a hit: at the top dose activity, negative = inhibition, most hits filed as inhibitors; P10636; 270,000 tested, 2.1% active; active = well fitted curve in the direction sought with a large enough effect; inconclusive = small, poorly fitted or top-dose-only effect, or another doubt; inactive = no such curve, though single readings can be large; an effect the other way counts as inactive or inconclusive; note: nearly all actives have a fitted effect of over 55% in size
# Target sequence (P10636 561-689 P618L limits assumed): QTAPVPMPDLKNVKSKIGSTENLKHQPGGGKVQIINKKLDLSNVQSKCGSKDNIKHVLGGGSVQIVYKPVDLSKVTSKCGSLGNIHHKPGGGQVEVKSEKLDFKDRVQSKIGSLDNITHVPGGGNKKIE
#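 Recombinant human tau K18 fragment […] carrying P301L, 15 uM unlabeled plus 0.24 uM Alexa 594-labeled, was fibrillized with 20 uM heparin in 100 mM sodium acetate pH 7 for 6 hr at 37 C; 30 uM ThT fluorescence read after 1 hr.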
# HPGD block: HPGD (human) dehydrogenase inhibition; purified HPGD, NADH fluorescence kinetic, PGE2 substrate; Potency, µM, for inactives: at the highest dose activity change, negative = inhibition, hits mostly inhibitors; 150,000 tested, 4.3% active
# Target sequence (P15428 whole entry, looked up): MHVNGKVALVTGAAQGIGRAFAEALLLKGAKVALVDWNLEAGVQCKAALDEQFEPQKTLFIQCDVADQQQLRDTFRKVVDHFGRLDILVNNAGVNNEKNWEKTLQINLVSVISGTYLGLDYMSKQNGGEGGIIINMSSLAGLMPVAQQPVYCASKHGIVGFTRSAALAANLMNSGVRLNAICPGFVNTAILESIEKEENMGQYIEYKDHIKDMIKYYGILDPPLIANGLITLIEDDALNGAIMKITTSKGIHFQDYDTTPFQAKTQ
#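 NADH formation kinetics: reaction with 30 uM PGE2 and 1 mM NAD+ (final), 20 nM enzyme, Tris-HCl pH 8 with Tween 20, after 15 min compound preincubation at room temperature. Fluorescence change, last versus first of five reads.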
# ALDH1A1 inh: ALDH1A1 (human) enzyme inhibition. AID 1030. P00352. Potency, µM (doses to about 75.3 µM), for the others: at the highest dose activity, negative = inhibition, actives largely listed as inhibitors. Purified ALDH1A1, NADH fluorescence, propionaldehyde substrate. 220,000 tested, 7.3% active;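 note: plate controls were no enzyme wells and a reference inhibitor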
# Tau FP inhib: tau fibrillization inhibition (FP) | Potency, µM (doses to about 57.7 µM), without a hit: top-dose activity, negative = inhibition, usual class: inhibitors | K18 P301L tau heparin fibrillization, Alexa594 FP, 6 h | 280,000 tested, 0.39% active | P10636; active = well fitted curve in the direction sought with a large enough effect; inconclusive = small, poorly fitted or top-dose-only effect, or another doubt; inactive = no such curve, though single readings can be large; an effect the other way counts as inactive or inconclusive; note: nearly all actives have a fitted effect of over 55% in size
#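 K18 P301L tau (15 uM unlabeled/0.24 uM Alexa 594-labeled, final) + compound + heparin 20 uM final; 100 mM NaOAc pH 7; 6 hr 37 C; ThT 30 uM final added, 1 hr RT; FP ex 555/em 632 nm.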
# * marks the source's active call; other numbers are inactive results; u = inconclusive; x = no result given; ! = not active in a repeat; [ ] = remark or other dose. Sampled rows, rich in hits. Any-hit rate of the full collection: about 9.9%. Unless noted, calls come from the whole dose curve; as a rule, active = well fitted inhibition curve with a large enough effect (not every such curve was filed as active); inconclusive = small, poorly fitted or top-dose-only effect, or another doubt; inactive = no such curve, though single readings can be large or run the other way. Unless noted, % is set by controls: 0 for no effect and ±100 for the full control effect; potency is the fitted concentration of half-maximal effect.
SMILES,Tau fluor counter,KDM4E inh,Tau fibril ThT,HPGD block,ALDH1A1 inh,Tau FP inhib
Oc1ccc(/C=N/N2CCN(C3c4ccccc4-c4ccccc43)CC2)cc1O,13µM*[quencher],16µM*,u,x,x,u
Clc1ccc2c(c1)-c1nnc(Br)n1-c1ccccc1S2,-6%,-13%,-4%,18µM*,-13%,0%
COc1ccc(CNc2ccc(C)c(C)c2)c(OC)c1OC,-20%,-5%,-11%,x,13µM*,9%
O=C(Cc1cc(=O)[nH][nH]1)N/N=C/c1cccc(Cl)c1Cl,u,4µM*!,u,x,14%,u
CCCCCCCCc1nc(=S)[nH][nH]1,-6%,0%,-8%,16µM*,13µM*,-3%
CC(=O)N[C@H](CC(C)C)C(=O)O,-12%,2%,-6%,-6%,3%,-12%
COC(=O)c1cc2sc(C)cc2n1Cc1ccccc1,-12%,x,-3%,x,x,-3%
C/C(=N/Nc1ncc(C(F)(F)F)cc1Cl)c1ccncc1,-12%,-1%,-17%,x,40µM*,-4%
Cc1ccc(-c2oc3ccccc3c(=O)c2O)cc1,0%,-22%,-6%,-20%,2%,-7%
CCc1ccccc1NC(=O)N1CC(CC)Oc2ccc(Cl)cc21 (centres undefined),-23%,x,-7%,x,x,-1%
Cc1cccc(NC(=O)CCC(=O)OCC(=O)c2ccc(Oc3ccc([N+](=O)[O-])cc3)cc2)c1,-6%,2%,-14%,-21%,7.1µM*,-2%
CCOC(=O)C1CCN(Cc2cccc(OC)c2)CC1,-1%,u,-3%,-15%,32µM*,u
CS(=O)(=O)Nc1cccc(C2=NN(C(=O)c3ccccc3Cl)C(c3ccccc3O)C2)c1 (centres undefined),-25%,0%,4%,-1%,u,-14%
O=C(NCc1ccco1)c1cccc2ccccc12,-5%,-2%,-6%,14µM*,-7%,0%
CC(=O)Nc1ccccc1OCc1cc(=O)n2c(C)csc2n1,-11%,x,-10%,x,x,-4%
COc1ccc(NC(=O)CSc2nncn3c2cc2oc(C)cc23)cc1OC,-21%,x,u,x,x,6%
CCOC(=O)c1c(C)[nH]c(CCC(=O)Nc2ccccc2C(=O)OC)c1C,-26%,x,u,x,x,5%
C/C(=N\NC(=O)c1cccc(N/N=C(\C)c2ccccc2)c1)c1ccccc1,-26%,1%,u,u,12µM*,16%
Cc1cccc(-c2c3c(=O)n(C)c(=O)n(C)c3cn2-c2cc(N)c(Cl)cc2Cl)c1,u,x,u,x,x,-2%
Cc1[nH]n(-c2ccccc2)c(=O)c1C(c1cc(Cl)ccc1O)c1c(C)[nH]n(-c2ccccc2)c1=O,-16%,x,-10%,x,x,-1%
COCCNC(=S)c1ccc(Br)cc1,-9%,-16%,u,x,8.9µM*,-5%
O=C(c1ccco1)N1CCN(C(=O)c2cccc3c2C(=O)N(Cc2cccnc2)C3)CC1,-1%,-12%,-4%,-4%,u,5%
Cc1cc(C)n(-c2nc3c(c(=O)[nH]c(=O)n3C)n2CC(O)COc2ccc(Cl)cc2Cl)n1 (centres undefined),-1%,13%,-2%,3.5µM*,3%,-3%
CCn1c(SCC(N)=O)nc2sc3c(c2c1=O)CCN(C)C3,-20%,u,u,x,u,u
Cc1ccc(-c2csc(NC(=O)CSc3nc(C)cc(=O)[nH]3)n2)cc1,u,-14%,u,28µM*,u,u
Cc1ccc(N/N=C(\Cc2nc3ccccc3[nH]2)c2ccccc2)cc1,-28%,u,u,u,10µM*,-3%
CCN(CC)S(=O)(=O)c1cccc(-c2n[nH]c(=S)n2/N=C/c2ccc(OC(F)F)cc2)c1,u,3%,u,3.2µM*,u,u
O=[N+]([O-])c1ccc(Sc2ncccn2)c([N+](=O)[O-])c1,6.3µM*[quencher],-10%,13µM*,x,-2%,u
